Results: PubChem BioAssay AID1159580 (chemical genetic matrix, 2015)
Hit rate of the full screen: of about 5,500 compounds, about 2,000 (36%) were called active. About 18% were inconclusive and are not listed. No stated cut-off is given here; in the data, active means normalized growth mostly below about 0.91 (no sharp cut-off); inconclusive means no clear call, values can overlap the other calls; inactive means mostly above about 0.92. Some of the results follow.

Experiment: chemical genetic growth profiling, strain panel (AID 1159580);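 further: tested at 20 µM; growth read once vehicle control cultures reached saturation at 30 °C; 1 = growth at the plate median or of vehicle wells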
Settings: S. cerevisiae deletion strains, growth OD

Measured: normalized growth

CC(C)(CCC(C)(C)N1C(=O)c2cccc3cccc(c23)C1=O)N1C(=O)c2cccc3cccc(c23)C1=O
inactive: locus YDL132W, strain cdc53, stronger effect = lower value 0.971 | locus YJR016C, strain ILV3, stronger effect = lower value 0.976 | locus YPR111W, strain DBF20, stronger effect = lower value 0.92
active: locus YAR019C, strain CDC15, stronger effect = lower value 0.0987 | locus YBL105C, strain PKC1, stronger effect = lower value 0.0855 | locus YBR135W, strain CKS1, stronger effect = lower value 0.0899 | locus YBR136W, strain MEC1, stronger effect = lower value 0.107 | locus YBR160W, strain CDC28, stronger effect = lower value 0.0904 | locus YDL017W, strain CDC7, stronger effect = lower value 0.0866 | locus YDL028C, strain MPS1, stronger effect = lower value 0.0947 | locus YDL101C, strain DUN1, stronger effect = lower value 0.628 | locus YDL108W, strain KIN28, stronger effect = lower value 0.13 | locus YDL214C, strain PRR2, stronger effect = lower value 0.0867 | locus YDR052C, strain DBF4, stronger effect = lower value 0.308 | locus YDR054C, strain cdc34, stronger effect = lower value 0.227 | locus YDR226W, strain ADK1, stronger effect = lower value 0.509 | locus YDR477W, strain SNF1, stronger effect = lower value 0.0979 | locus YER123W, strain YCK3, stronger effect = lower value 0.103 | locus YER133W, strain GLC7, stronger effect = lower value 0.0935 | locus YFL029C, strain CAK1, stronger effect = lower value 0.0982 | locus YFR003C, strain YPI1, stronger effect = lower value 0.0904 | locus YFR019W, strain FAB1, stronger effect = lower value 0.0894 | locus YGR040W, strain KSS1, stronger effect = lower value 0.1 | locus YGR052W, strain FMP48, stronger effect = lower value 0.133 | locus YGR092W, strain DBF2, stronger effect = lower value 0.098 | locus YHR030C, strain SLT2, stronger effect = lower value 0.0982 | locus YHR079C, strain IRE1, stronger effect = lower value 0.116 | locus YHR082C, strain KSP1, stronger effect = lower value 0.129 | locus YHR205W, strain SCH9, stronger effect = lower value 0.213 | locus YIL147C, strain SLN1, stronger effect = lower value 0.0853 | locus YJL095W, strain BCK1, stronger effect = lower value 0.128 | locus YJL128C, strain PBS2, stronger effect = lower value 0.472 | locus YJL157C, strain FAR1, stronger effect = lower value 0.0837 | locus YJR066W, strain TOR1 (second series), stronger effect = lower value 0.12 | locus YJR066W, strain TOR1, stronger effect = lower value 0.123 | locus YKL048C, strain ELM1, stronger effect = lower value 0.104 | locus YKL067W, strain YNK1, stronger effect = lower value 0.0909 | locus YKL101W, strain HSL1, stronger effect = lower value 0.099 | locus YKL193C, strain SDS22, stronger effect = lower value 0.0977 | locus YKL203C, strain TOR2, stronger effect = lower value 0.116 | locus YLR113W, strain HOG1, stronger effect = lower value 0.166 | locus YLR133W, strain CKI1, stronger effect = lower value 0.0889 | locus YLR403W, strain SFP1, stronger effect = lower value 0.0154 | locus YML070W, strain DAK1, stronger effect = lower value 0.0999 | locus YMR001C, strain CDC5, stronger effect = lower value 0.0878 | locus YMR205C, strain PFK2 (second series), stronger effect = lower value 0.0998 | locus YMR277W, strain FCP1, stronger effect = lower value 0.104 | locus YNL006W, strain LST8, stronger effect = lower value 0.0921 | locus YNL020C, strain ARK1, stronger effect = lower value 0.0878 | locus YNL161W, strain CBK1, stronger effect = lower value 0.0843 | locus YNL183C, strain NPR1, stronger effect = lower value 0.13 | locus YNL207W, strain RIO2, stronger effect = lower value 0.508 | locus YNL222W, strain SSU72, stronger effect = lower value 0.095 | locus YNL307C, strain MCK1 (second series), stronger effect = lower value 0.0953 | locus YOL078W, strain AVO1, stronger effect = lower value 0.093 | locus YOL136C, strain PFK27, stronger effect = lower value 0.0923 | locus YOR061W, strain CKA2, stronger effect = lower value 0.1 | locus YOR119C, strain RIO1, stronger effect = lower value 0.118 | locus YOR231W, strain MKK1, stronger effect = lower value 0.13 | locus YOR329C, strain SCD5, stronger effect = lower value 0.0829 | locus YPL031C, strain PHO85, stronger effect = lower value 0.0976 | locus YPL153C, strain RAD53, stronger effect = lower value 0.101 | locus YPL204W, strain HRR25, stronger effect = lower value 0.0987 | locus YPL209C, strain IPL1, stronger effect = lower value 0.0859 | locus YPL256C, strain CLN2, stronger effect = lower value 0.134 | locus YPR025C, strain CCL1, stronger effect = lower value 0.0843 | strain NNK1, stronger effect = lower value 0.0956 | strain TSCII, stronger effect = lower value 0.0989

C[N+](C)(CCCCCC[N+](C)(C)CCCN1C(=O)c2cccc3cccc(c23)C1=O)CCCN1C(=O)c2cccc3cccc(c23)C1=O
inactive: locus YAL040C, strain CLN3, stronger effect = lower value 0.984 | locus YCL061C, strain MRC1 (second series), stronger effect = lower value 1 | locus YDR150W, strain NUM1, stronger effect = lower value 1 | locus YDR363W, strain ESC2, stronger effect = lower value 0.986 | locus YER002W, strain NOP16, stronger effect = lower value 1.01 | locus YGR229C, strain SMI1, stronger effect = lower value 1 | locus YMR307W, strain GAS1, stronger effect = lower value 0.981 | locus YNL128W, strain TEP1, stronger effect = lower value 0.995 | locus YNL153C, strain GIM3, stronger effect = lower value 0.955 | locus YNL175C, strain NOP13, stronger effect = lower value 1.01 | locus YNL197C, strain WHI3, stronger effect = lower value 1.01 | locus YNL224C, strain SQS1, stronger effect = lower value 1 | locus YOR083W, strain WHI5 (second series), stronger effect = lower value 1.01 | locus YPL055C, strain LGE1, stronger effect = lower value 0.963 | locus YPL241C, strain CIN2, stronger effect = lower value 0.99
